Values joined by “and” are separate entries in the source; they are usually repeats but may differ in a detail not shown here. Equal values may be shown once. More than one record can exist for a structure, and the calls need not agree. Active and inactive are the calls of the source. Rule for the calls: active = hit-call score of the fitted dose curve at least 0.9, where 1 is the maximum; inactive = score below 0.9.
These compounds were tested on Pselectin, SELP (gene 6403) (assay: BSK_4H_Pselectin: BioMAP Diversity Plus: 4H Assay for Pselectin Biomarker Activity (AID 2283026)). Details: primary human endothelial cells (HUVEC); actives raise or lower the signal.
Description: BSK_4H is a cell-based, multiplexed-readout assay that uses umbilical vein endothelium, a human vascular primary cell, with measurements taken at 24 hours after chemical dosing in a 96-well plate.BSK_4H_Pselectin is an assay component measured in the BSK_4H assay. It measures P-Selectin antibody related to regulation of gene expression using ELISA technology.Data from the assay component BSK_4H_Pselectin was analyzed into 1 assay endpoint. This assay endpoint, BSK_4H_Pselectin, was analyzed with bidirectional fitting relative to DMSO as the negative control and baseline of activity. Using a type of binding reporter, gain or loss-of-signal activity can be used to understand changes in the signaling as they relate to the gene SELP. Furthermore, this assay endpoint can be referred to as a primary readout, because this assay has produced multiple assay endpoints where this one serves a signaling function. To generalize the intended target to other relatable targets, this assay endpoint is annotated to the cell adhesion molecules intended target family, where the subfamily is selectins.
The levels of cell surface (or secreted, indicated by the prefix "s") biomarker endpoints were measured by ELISA. Overt cytotoxicity to cells in confluent adherent cultures (all systems other than the BT system) was assessed by measuring total protein levels using sulforhodamine B (SRB) staining in parallel cultures at the time of biomarker measurements, indicated as SRB endpoints. For proliferation assays for adherent cell types, individual cell types are cultured at sub-confluence and relative cell numbers quantified by SRB staining at time points optimized for each system (48 h: 3C and CASM3C systems; 72 h: BT and HDF3CGF systems; 96 h: SAg system). SRB was performed by staining cells with 0.1% SRB after fixation with 10% TCA and reading wells at 560 nm.Viability and proliferation of PBMC (T cells) was quantified by Alamar Blue reduction for the SAg and BT systems. For PBMC viability (referred to as PBMC Cytotoxicity within the assay endpoint names), cells were plated (75,000/well in a 96-well plate) and then chemical samples added for 1 h before addition of activators, SEB and TSST-1 (20 ng/mL final concentration each). Cells were incubated for 90 h. Then, Alamar Blue (20 uL/well) (Invitrogen, Cat DAL1100) was added for 6 h, and the plates were read with a fluorescence microplate reader at 546/580 nm (excitation/emission). For PBMC proliferation, cells were plated and activated as above but incubated for only 16 h prior to addition of Alamar Blue. Plates were read after 6 h.
For `CCCCCCCCn1sccc1=O`, the AC50 was 8.69 µM (active).
For `CCCCCCCCCCCCCN1CC(C)OC(C)C1` (stereo not given), the outcome was “inactive”.
In the case of `Cc1ccc(N)c(N)c1`, the outcome is reported as “inactive”.
For `COP(=S)(OC)SCN1C(=O)c2ccccc2C1=O`, the outcome was “inactive”.
`[O-][Cl+]O` was tested, and the outcome was “inactive”.
With `CN(C)c1ccccc1` the outcome was “inactive”.
`Cc1ccc(N)cc1` was tested, and the outcome was “inactive”.
With `CS(=O)(=O)NC(=O)c1cc(Oc2ccc(C(F)(F)F)cc2Cl)ccc1[N+](=O)[O-]` the outcome was “inactive”.
In the case of `Clc1ccc(C(c2ccc(Cl)cc2)C(Cl)Cl)cc1`, the AC50 is reported as 15.1 µM (active).
In the case of `CC(C)(C)OOC(C)(C)CCC(C)(C)OOC(C)(C)C`, the outcome is reported as “inactive”.
With `O=C(N[C@H](c1ccccc1)[C@@H]1CN2CCC1CC2)c1c(Cl)ccc(C(F)(F)F)c1Cl` the outcome was “inactive”.
`CCC(C)c1ccc(O)cc1` (stereo not given) was tested, and the outcome was “inactive”.
For `CCC[CH2][Sn]([Cl])([CH2]CCC)[CH2]CCC`, the AC50 was 0.148 µM (active).
With `CC(C)(OOC(C)(C)c1ccccc1)c1ccccc1` the AC50 was 35.9 µM (active).
`Clc1ccc(Cl)c(Cl)c1` was tested, and the outcome was “inactive”.
`CCNS(=O)(=O)C(F)(F)C(F)(F)C(F)(F)C(F)(F)C(F)(F)C(F)(F)C(F)(F)C(F)(F)F` was tested, and the outcome was “inactive” and the AC50 was 30 µM (active) and 43.4 µM (active).
In the case of `Oc1ccc2ccc3cccc4ccc1c2c34`, the AC50 is reported as 31.6 µM (active).
For `Nc1ccc(N=Nc2ccccc2)cc1`, the outcome was “inactive”.
With `CCCSC(=O)N(CCC)CCC` the outcome was “inactive”.
`O=[N+]([O-])C(Br)(CO)CO` was tested, and the AC50 was 20 µM (active).
With `O=P(OCCCl)(OCCCl)OCCCl` the outcome was “inactive”.
For `CC(C)(C)C(O)(CCc1ccc(Cl)cc1)Cn1cncn1` (stereo not given), the outcome was “inactive”.
In the case of `Nc1ccc(Cc2ccc(N)cc2)cc1`, the outcome is reported as “inactive”.
In the case of `ClCCOCCCl`, the outcome is reported as “inactive”.
For `CCN(CC)N=O`, the outcome was “inactive”.
For `CO[C@@H]1[C@H](OC(=O)NC(=O)CCl)CC[C@]2(CO2)[C@H]1[C@@]1(C)O[C@@H]1CC=C(C)C`, the AC50 was 2.09 µM (active).
In the case of `CCC12COCN1COC2`, the outcome is reported as “inactive”.
In the case of `C1=Cc2cccc3cccc1c23`, the outcome is reported as “inactive”.
In the case of `c1ccc2c(c1)-c1cccc3cccc-2c13`, the outcome is reported as “inactive”.
For `CC(C)N(Cc1ccccc1)C(=O)C(C)(C)C`, the outcome was “inactive”.
In the case of `O=C(Nc1ccccc1)c1ccccc1I`, the outcome is reported as “inactive”.
With `CNC(=O)Oc1cccc2c1OC(C)(C)C2` the outcome was “inactive”.
`O=[N+]([O-])c1ccc(Oc2ccc(Cl)cc2Cl)cc1` was tested, and the outcome was “inactive”.
In the case of `CCN(CC)CCO`, the outcome is reported as “inactive”.
In the case of `Clc1ccccc1Cl`, the outcome is reported as “inactive”.
With `c1ccc(NNc2ccccc2)cc1` the outcome was “inactive”.
In the case of `Cc1cc(N=Nc2ccccc2C)ccc1N`, the AC50 is reported as 29.1 µM (active).
In the case of `N#CC(Br)(Br)C(N)=O`, the outcome is reported as “inactive”.
`C[N+](C)(C)CC1CO1` (stereo not given) was tested, and the outcome was “inactive”.
